Compound activity: PubChem BioAssay, Broad Institute
Not all results are given here.
aSyn 5UTR act: Activators working through SNCA 5'UTR binding (MLPCN). alpha-synuclein 5'UTR reporter, activators screen. activity score, % (tested at 7.5 µM), hits read low. 7.1% of 300,000 active; in the data active = activity score below about -60%
Numbers without * were called inactive; ! = not active in a repeat.

SMILES	aSyn 5UTR act
CCOc1ccc(NC(=O)CSc2nccn2C)cc1	-64.9*
O=C(Nc1ccccc1)Nc1cc(OCC(F)(F)F)cc(OCC(F)(F)F)c1	74.4
CCN(CC)c1ccc2c(c1)OC(N)=C(C#N)C2c1cccnc1 (stereo not drawn)	75.3
CCC(=O)Nc1cccc(C(=O)/C=C/c2cc(Br)ccc2OC)c1	-125.2*
COc1cc(/C=N/Nc2nc(-c3ccc(S(=O)(=O)N(C)C)cc3)cs2)ccc1O	-77.8*
c1ccc2c(Nc3nnc(-c4ccncc4)s3)cccc2c1	-186.2*
O=c1c(-c2ccc(O)cc2)coc2cc(OC3OC(CO)C(O)C(O)C3O)cc(O)c12 (stereo not drawn)	-82.9*
CN(C)c1ccc(/C=C/c2nc3ccccc3s2)cc1	81.1
CCOC(=O)c1c(NC(=S)N2CCN(C)CC2)sc2c1CCN(C(=O)OCC)C2	-62.9*
CC(=O)Nc1cccc(C(=O)/C=C/c2cccs2)c1	-116.6*
CCc1nnc(NC(=O)c2ccc3c(c2)C(=O)N(CC(C)C)C3=O)s1	-88.4*
CC(C)N(Cc1cn[nH]c1-c1ccc(-c2ccccc2)cc1)Cc1nccn1C	-105.8*
Cc1c(C(=O)Nc2cccc(F)c2)cnn1-c1ccccc1	-212.3*
Nc1c(-c2ccccc2)cnn1-c1ccccc1	-110.2*
CC(C)c1ccc(N(C(=O)c2cc3ccccc3oc2=O)C2C=CS(=O)(=O)C2)cc1 (stereo not drawn)	-122.5*
CC(=O)c1ccc2c3c(cccc13)C(=O)N(CCc1ccccc1)C2=O	-138.2*
Nc1c(-c2ccc(Cl)cc2)cnn1-c1ccccc1	-180.5*
COc1ccc(OCCSc2nnc3sc4ccccc4n23)cc1	-131.4*
C/C(=N\NC(=O)c1ccc(O)cc1)c1cc2ccccc2o1	-98.0*
CCn1c(=N)n(CC(=O)c2cccc([N+](=O)[O-])c2)c2ccccc21	-82.6*
O=C(Nc1cnn(Cc2ccc(F)cc2)c1)c1noc2c1CCCC2	-104.7*
Cc1ccc(NC(=O)/C(Cl)=C\c2ccccc2)cc1	-105.2*
O=C(Cc1ccc(-c2ccccc2)cc1)NCc1ccccc1	104.5
Cc1ccc(C(=O)c2cc3ccccc3o2)cc1	-169.8*
CC(=O)Nc1cccc(OCC(=O)Nc2ccccc2)c1	-114.0*
SMILES	aSyn 5UTR act
O=c1[nH]c(COc2ccccc2)nc2ccccc12	-69.7*
COc1cc(C2C(C#N)=C(N)Oc3cc4c(cc32)OCO4)cc(OC)c1OC (stereo not drawn)	111.3
Cc1nc(NC(=O)c2ccc(Br)o2)ccc1Br	-151.5*
Fc1ccccc1-c1nc(-c2ccccc2)no1	-96.6*
Nc1ccc(C(=O)c2ccc3c(c2)OCCO3)cc1N	-166.2*
O=C(NC1CCCCCC1)c1cccs1	-81.1*
Clc1ccc(OCc2nc(-c3ccncc3)no2)cc1	-126.5*
Clc1cccc(Nc2nc(-c3cccnc3)cs2)c1	-270.8*
O=C(Nc1ccc(-c2ccc(N3CCCCC3)nn2)cc1)c1ccco1	-130.8*
CCC(=O)N1CCC(c2ccc(OC)cc2)=N1	-75.4*
O=C1C2C3C=CC(CO)(O3)C2C(=O)N1c1ccc(-c2ccccc2)cc1 (stereo not drawn)	-84.8*
Cc1ccc(/C=C2\SC(=S)N(CCCC(=O)Nc3cc(C)on3)C2=O)cc1	57.9
Cc1ccc(Cn2cccc(NC(=O)c3ccco3)c2=O)cc1	-78.5*
CCOC(=O)c1c(N/N=C/c2cccnc2)n[nH]c1C	-157.2*
CN(C)c1ccc(NC(=O)c2ccc(COc3cccc(Cl)c3)o2)cc1	-112.0*
COc1cccc(NC(=O)Nc2ccc3c(c2)OCO3)c1	-111.0*
Cc1ccc(COc2ccc(Br)cc2/C=N/O)cc1	-155.8*
O=c1c2ccccc2ncn1-c1ccc(Cl)cc1	-103.0*!
Cc1nc2ccccc2cc1OCc1ccc(Cl)cc1	-72.1*
Clc1ccccc1-c1ncc(-c2ccccc2)o1	-143.0*
Cc1ccc2nc(SCC(=O)Nc3cc(C(F)(F)F)ccc3N3CCOCC3)[nH]c2c1	95.8
c1ccn2cc(-c3ccc4c(c3)OCCO4)nc2c1	98.5
COc1ccc2[nH]cc(/C=C/C(=O)c3ccccc3)c2c1	-245.4*
CC(C)NC(=O)CCCOc1ccc(Cl)cc1Cl	-67.6*
CC(=O)c1cccc(NC(=O)CSc2ccc(-c3ccc4c(c3)OCO4)nn2)c1	-87.0*
SMILES	aSyn 5UTR act
Clc1ccc(OCCSc2ncccn2)cc1	-160.2*
O=C1CCCc2c1sc1nc3n(c(=O)c21)CCCCC3	-106.8*
COc1ccc(S(=O)(=O)NCc2ccccn2)cc1NC(=O)c1ccccc1	-62.3*
O=C(NCCc1ccccc1)c1cnc2n(c1=O)CCS2	-79.5*
Cc1ccc(C(=O)Nc2ccc3c(c2)OCO3)cc1Cl	-122.5*
O=C(NNC(=S)Nc1ccccc1)c1ccc(O)cc1	-131.3*
Cc1cccc(N(C(=O)c2nsc(Cl)c2Cl)C(C(=O)NC2CCCC2)c2ccc(O)cc2)c1 (stereo not drawn)	-82.1*
S=C(Nc1ccc(Cl)cc1)c1nc2ccccc2[nH]1	-78.7*
Cc1nc(-c2ccc(C(=O)Nc3ccccc3F)cc2)cs1	92.4
CN(C)/C=C/c1oc2ccc(O)cc2c1[N+](=O)[O-]	-85.6*
O=C(O)CCC(=O)Nc1ccccc1C(=O)NCCc1ccccc1	-77.7*
CC1(C)CCC(=O)N2CC[C@H]3C[C@H](OC(=O)Nc4ccccc4)C[C@@H]1[C@H]32	-115.8*
O=C(CCN1C(=O)/C(=C/c2ccccc2Cl)SC1=S)N1CCCC1	-115.4*
CCCSc1nsc(NC(=O)CCC)n1	-142.4*
Cc1cc(C)c2sc(NC(=O)c3ccc([N+](=O)[O-])o3)nc2c1	-110.4*
Cc1ccc(Cl)c2c(N=Nc3ccccc3)c(O)[nH]c12	-170.1*
COCCN1C(=O)/C(=C/c2ccc(N3CCCC3)cc2)SC1=S	-85.4*
CCOC(=O)c1[nH]c2ccc(C)cc2c1N	-233.7*
CS/C(N)=N/N=C/c1cc(C)ccc1O	-93.9*
Cn1c(=S)[nH]c2sc3c(c2c1=O)CCC(C(C)(C)C)C3 (stereo not drawn)	-87.3*
CC1CCN(C(=O)COC(=O)c2ccc3c(c2)OCO3)CC1	-118.4*
Clc1ccc2c(c1)C1OCCC1C(c1ccco1)N2 (stereo not drawn)	-125.2*
CS(=O)(=O)Nc1ccc(C(=O)NCCC2=CCCCC2)cc1	-109.3*
Cc1sc2c(c1C)CN(C(C)(C)C)CN2C(=O)c1ccccc1	-64.4*
CCCN1CCC(=NNc2ccc(S(=O)(=O)N(CC)CC)cc2[N+](=O)[O-])CC1	78.9
SMILES	aSyn 5UTR act
CC(=O)NCc1ccc(-c2csc(-c3cccs3)n2)cc1	-125.6*
CCOC(=O)c1ccc2nc(NC(=O)c3cccs3)sc2c1	-105.1*
Cc1ccc(C(=O)N/N=C/c2cccc(OC(=O)/C=C/c3ccco3)c2)cn1	-99.6*
NC(=O)c1oc2ccccc2c1NC(=O)C1COc2ccccc2O1 (stereo not drawn)	-85.7*
COc1ccccc1Nc1nnc(SCC(=O)N2CCCC2)s1	-77.0*
Cc1ccc(NC(=O)c2ccccn2)c(Br)c1	-103.3*
O=C(Nc1cccc2ccccc12)c1ccccc1	-141.6*
CCN(CC)S(=O)(=O)c1cc(C(=O)Oc2cccc(-c3cnc4ccccc4n3)c2)ccc1Br	-98.9*
COc1cccc(C(=O)Nc2ccccc2)c1	-122.5*
Cc1cccc2sc(NC(=O)C3CCCO3)nc12 (stereo not drawn)	-125.9*
COc1cccc(C2=CC(c3ccc(OC)c(OC)c3OC)n3nnnc3N2)c1 (stereo not drawn)	-66.7*
COC(=O)c1ccc(COc2ccc(CNCc3ccc(Cl)cc3)cc2)cc1	-92.1*
CSC(C(=O)c1cc2ccccc2o1)c1ccccc1 (stereo not drawn)	-88.2*
CCCN1CCC(=O)N(CCSc2ccccc2)CC1	-115.4*
Cc1cc(=O)oc2cc(NC(=O)C3CCCC3)ccc12	-85.2*
Cc1ccc(-c2cnn(-c3ccccc3)c2N)cc1	-69.4*
